SMN2 splice enh = increases expression of the SMN2 splice variant. HEK293 SMN2-luciferase splicing reporter, luminescence, 30-36 h. 210,000 compounds, 2.8% hits. Potency, µM (doses to about 46.1 µM), for the others: at the top dose activity change, positive = activation, most hits filed as activators; further: % of control where 0% means no effect; nearly all actives have a fitted effect of over 55% in size
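HEK293 cells carry an SMN2 […]–luciferase reporter in which exon 7 inclusion puts luciferase in frame. Cells were plated 10-12 h before compound addition, then incubated 30-36 h at 37C. ONE-Glo luminescence was read; sodium butyrate at 4.5 mM final served as control.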
NPC1 promoter act = NPC1 promoter activation. Huh7 NPC1 promoter luciferase reporter, 24 h. Potency, µM (top dose mostly 9.22 µM), for inactives: top-dose activation, actives largely listed as activators. 320,000 compounds, 2.4% hits. AID 485313; further: % of control where 0% means no effect; nearly all actives have a fitted effect of over 60% in size
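Luciferase expression driven by the NPC1 promoter was measured in stably transfected Huh7 cells after a 24 h compound incubation, using a luciferase reagent and a luminescence read.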
Rab9 promoter act = Rab9 promoter activation. Huh7 Rab9 promoter-luciferase reporter, luminescence, 24 h. Potency, µM (doses to about 9.22 µM), for the others: at the highest dose activation, negative = inhibition, most hits filed as activators. 320,000 compounds, 2.8% hits. AID 485297; further: % of control where 0% means no effect; nearly all actives have a fitted effect of over 60% in size
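Measured in stably transfected Huh7 cells bearing a Rab9 promoter–luciferase construct: 24 h compound treatment at 37 °C, followed by luminescence detection.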
FLuc counter = inhibits or activates purified firefly luciferase, miR-21 counter-screen; AID 588342; purified FLuc, Km substrates, luminescence inhibition; P08659; Potency, µM (series often up to 57.5 µM), for the others: at the highest dose activity change, negative = inhibition, actives largely listed as inhibitors; 360,000 compounds, 6.9% hits;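 further: plate controls were vehicle for no effect and reference inhibitor for full effect; nearly all actives have a fitted effect of over 55% in size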
Target sequence (P08659 whole entry, looked up): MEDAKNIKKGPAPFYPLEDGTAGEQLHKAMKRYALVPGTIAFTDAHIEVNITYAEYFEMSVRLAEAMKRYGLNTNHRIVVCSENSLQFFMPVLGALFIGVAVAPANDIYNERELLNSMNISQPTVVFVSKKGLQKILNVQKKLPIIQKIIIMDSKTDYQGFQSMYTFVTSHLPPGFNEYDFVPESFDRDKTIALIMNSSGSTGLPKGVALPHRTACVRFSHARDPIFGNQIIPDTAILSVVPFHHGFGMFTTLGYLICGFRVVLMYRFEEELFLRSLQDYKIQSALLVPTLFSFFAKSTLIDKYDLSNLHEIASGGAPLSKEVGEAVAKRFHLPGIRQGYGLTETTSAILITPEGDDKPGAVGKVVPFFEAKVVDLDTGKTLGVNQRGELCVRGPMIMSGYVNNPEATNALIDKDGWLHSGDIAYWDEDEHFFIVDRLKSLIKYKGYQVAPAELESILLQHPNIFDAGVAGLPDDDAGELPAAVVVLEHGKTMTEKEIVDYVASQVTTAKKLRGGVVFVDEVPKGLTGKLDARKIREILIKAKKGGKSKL
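Purified P. pyralis luciferase, 10 nM final, with Km-level 10 uM D-luciferin and 10 uM ATP in 50 mM Tris acetate pH 7.5, 10 mM Mg acetate, 0.01% Tween-20, 0.05% BSA; 6-point qHTS titration about 60 µM downward; luminescence read.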
Luc counter = blocks Kinase-Glo luciferase, a counter-screen artifact | Q27757 | Potency, µM (highest dose often 38.3 µM), without a hit: at the highest dose activity change, negative = inhibition, usual class: inhibitors | 200,000 compounds, 0.28% hits | Kinase-Glo luciferase, ATP luminescence, 8 min; further: on the % scale 0 is the no-effect control and ±100 the full control effect; nearly all actives have a fitted effect of over 60% in size
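Recombinant Kinase-Glo luciferase, 10 uM ATP (linear range), luciferin; imidazole pH 7.2 / KCl / MgCl2 / Tween / BSA buffer; 8 min RT; luminescence.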
Starred values were filed as active, the others as inactive; [ ] = another dose, or the depositor's remark. Hits are enriched below; roughly 7.3% of the tested compounds scored in any of these assays. The call rests on the fitted dose curve; in most records, active means well fitted curve in the direction sought with a large enough effect; inconclusive means small, poorly fitted or top-dose-only effect, or another doubt; inactive means no such curve, though single readings can be large; an effect the other way counts as inactive or inconclusive. Potency means the concentration at half of the fitted maximal effect.

Screening CC(=O)c1ccc(NC(=O)Cn2cc3c(n2)CCCC3)cc1 returned SMN2 splice enh 1.7% and FLuc counter -6.4%.
Cc1ccccc1NC(=O)c1csc2c1CCCC2 was read as SMN2 splice enh inconclusive, NPC1 promoter act inconclusive, Rab9 promoter act 29.1%, FLuc counter 19µM* and Luc counter -15.2%.
For Cc1ccc(/C=C/C(=O)Nc2cccc3cccnc23)o1 the results were SMN2 splice enh 7.0%, NPC1 promoter act -1.5%, Rab9 promoter act 7.4%, FLuc counter 16.9µM* and Luc counter -3.1%.
For Cc1ccc(C(=O)N2CCCCC2CCN2CCCCC2)cc1 (centres undefined) the results were SMN2 splice enh 3.3% and FLuc counter -1.0%.
`O=[N+]([O-])c1cccc(/C=N\Nc2ccc3ccccc3n2)c1O` gave SMN2 splice enh -11.5%[9.22 µM] and Luc counter -23.2%[7.66 µM].
For O=C1OCc2cc(-n3cccc3)ccc21 the results were SMN2 splice enh -2.6%, NPC1 promoter act -0.8%, Rab9 promoter act 2.2%, FLuc counter -4.1% and Luc counter 2.4%.
`CCCCCN(C(=O)CSc1n[nH]c(-c2ccc(C)cc2)n1)c1c(N)n(CCCC)c(=O)[nH]c1=O` gave NPC1 promoter act 0.4%, Rab9 promoter act 23.0% and FLuc counter 2.69µM*.
Cc1ccc(NC(=O)c2c(C)nn(-c3ccccc3)c2Cl)cc1 was read as SMN2 splice enh 28.2%, NPC1 promoter act 11.7%, Rab9 promoter act 23.8%, FLuc counter 15.1µM* and Luc counter 1.1%.
Screening CCC(=O)NNC(=O)CCC(=O)Nc1ccccc1 returned SMN2 splice enh inconclusive, NPC1 promoter act -1.9%, Rab9 promoter act -0.8%, FLuc counter -2.8% and Luc counter -2.3%.
For COc1ccc2oc(C)c(C(=O)c3ccc(C)cc3)c2c1 the results were NPC1 promoter act 9.7%, Rab9 promoter act 4.4% and FLuc counter 16.9µM*.
`CC(=O)N(C)C` gave Luc counter 0.5%[39.9 µM].
O=C(O)c1ccc(C(=O)O)c(C(=O)O)c1.[NH-][C@@H]1CCCC[C@@H]1[NH-].[Pt] was read as SMN2 splice enh -0.8%[9.22 µM] and Luc counter -3.4%[7.66 µM].
COc1ccc(CNC(=O)c2ccc(NC(=O)N3CCCCc4ccccc43)cc2)c(OC)c1 was read as FLuc counter -16.2%.
Cc1ccc(NC(=O)Cn2c(SCc3ccc(F)cc3)nc3cccnc32)cc1F was read as FLuc counter -18.0%.
CC(C)n1c(NCc2ccc(N(C)C)cc2)nc2ccccc21 was read as SMN2 splice enh -5.6%, NPC1 promoter act -0.5%, Rab9 promoter act -2.3%, FLuc counter inconclusive and Luc counter -5.3%.
For COc1cc2ccccc2cc1C(=O)Nc1ccc(CN2CCOCC2)cc1 the results were NPC1 promoter act 19.3%, Rab9 promoter act 18.5% and FLuc counter 15.1µM*.
Screening COCCn1c(C)cc(C(=O)COC(=O)C23CC4CC(CC(O)(C4)C2)C3)c1C returned SMN2 splice enh inconclusive, NPC1 promoter act 0.355µM*, Rab9 promoter act 0.355µM*, FLuc counter 1.51µM* and Luc counter 9.6%.
CCOc1ccc(NC(=O)Cn2c(=O)n(CC(=O)NCCc3ccccc3)c(=O)c3sccc32)cc1 was read as SMN2 splice enh -4.9% and FLuc counter -3.1%.
Screening CCN(CC)c1ccc(C(=O)NNC(=O)CCl)cc1 returned SMN2 splice enh 26.4%, NPC1 promoter act -14.1%, Rab9 promoter act -10.1%, FLuc counter -13.5% and Luc counter 0.9%.
`COC(=O)c1c(NC(C)=O)sc(C(=O)Nc2ccccc2F)c1C` gave SMN2 splice enh 7.08µM*, NPC1 promoter act inconclusive, Rab9 promoter act inconclusive, FLuc counter -0.1% and Luc counter 5.3%.
`O=C(O)c1ccc(NC(=O)c2cn(-c3ccccc3)nc2-c2ccccc2)cc1` gave SMN2 splice enh inconclusive, NPC1 promoter act 23.4%, Rab9 promoter act 27.9%, FLuc counter 1.2µM* and Luc counter 0.7%.
`Cc1ccc(CNC(=O)c2ccc(-n3cnc4cccnc43)cc2)cc1` gave FLuc counter 7.3%.
For Cc1sc(NC(=O)/C=C/c2ccc3c(c2)OCO3)nc1-c1ccccc1 the results were SMN2 splice enh -55.9%, NPC1 promoter act -20.9%, Rab9 promoter act -24.0%, FLuc counter 9.53µM* and Luc counter -0.6%.
O=C1C(C2=NC(c3ccccn3)C3C(=O)N(c4ccc(Cl)cc4Cl)C(=O)C23)=C(O)c2ccccc21 (centres undefined) was read as NPC1 promoter act -8.2%, Rab9 promoter act -23.2% and FLuc counter 5.9%.
For CCOC(=O)Cc1c(C)nc2c(-c3cccc(Br)c3)c[nH]n2c1=O the results were SMN2 splice enh -88.4%, NPC1 promoter act 2.5%, Rab9 promoter act 0.5%, FLuc counter 21.3µM* and Luc counter -2.1%.
`Cc1ccc(CNC(=O)Cn2c(=O)n(-c3cccc(Cl)c3)c(=O)c3sc4ccccc4c32)cc1` gave SMN2 splice enh -2.6% and FLuc counter 1.7%.
Screening CCOC(=O)CSc1nc(C)c(C(=O)OCC)s1 returned SMN2 splice enh 3.0%, NPC1 promoter act 1.4%, Rab9 promoter act -0.5%, FLuc counter -17.8% and Luc counter -1.0%.
`Cc1ccc(-c2nc3ncccc3o2)cc1NC(=O)C(C)(C)C` gave NPC1 promoter act 0.7%, Rab9 promoter act 0.5% and FLuc counter 2.2%.
Screening CCCN(CCC)c1ccc(/C=C/c2ccc3cc(OCC)ccc3n2)cc1 returned NPC1 promoter act inconclusive, Rab9 promoter act 2.24µM* and FLuc counter 6.75µM*.
Screening O=C(NC1CCCCC1)c1ccc(CS(=O)(=O)Cc2ccccc2F)o1 returned SMN2 splice enh 10µM*, NPC1 promoter act 10.7%, Rab9 promoter act 21.5%, FLuc counter -3.3% and Luc counter -3.9%.
CC(=O)Nc1ccc(NC(=O)C2CCCN2S(=O)(=O)c2ccc3c(c2)CCCC(=O)N3)cc1 (centres undefined) was read as FLuc counter 3.3%.
`N#Cc1cn(-c2ccccc2)nc1-c1cc2ccccc2oc1=O` gave NPC1 promoter act 12.9%, Rab9 promoter act -1.0%, FLuc counter 0.1% and Luc counter 3.0%.
For COc1ccccc1OCCCOc1ccc([N+](=O)[O-])cc1Cl the results were SMN2 splice enh inconclusive, NPC1 promoter act inconclusive, Rab9 promoter act 4.47µM*, FLuc counter 5.36µM* and Luc counter -5.3%.
c1cncc(-c2csc(NCc3ccco3)n2)c1 was read as SMN2 splice enh 20.8%, NPC1 promoter act 21.9%, Rab9 promoter act 25.1%, FLuc counter inconclusive and Luc counter -9.0%.
